High-throughput results: PubChem BioAssay, National Center for Advancing Translational Sciences (NCATS)
The list is not random: actives were taken first. Their share in the collection is about 19%.
TDP1 cell CPT = DT40-hTDP1 cell growth loss with CPT. 12% of 420,000 active. Potency, µM (top dose mostly 46.2 µM), inactives show at the top dose activity change, negative = growth inhibition, most hits filed as inhibitors. chicken DT40 Tdp1-/-;hTDP1 cells + 20 nM CPT, ATP luminescence, 48 h; further: potency means the concentration at half of the fitted maximal effect; on the % scale 0 is the no-effect control and ±100 the full control effect; nearly all actives have a fitted effect of over 55% in size
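Chicken DT40 Tdp1-/- cells stably complemented with human TDP1 were seeded at 400 cells/well in medium containing 20 nM camptothecin, exposed to pin-transferred compounds, and grown at 37 °C for at least 48 hr. Viability was read as ATP luminescence.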
ASM inhibitor = human S-ASM enzyme inhibition | P17405 | placental ASM, HMU-PC fluorogenic substrate, 60 min | Potency, µM (series often up to 57.5 µM), inactives show top-dose activity change, negative = inhibition, actives largely listed as inhibitors | 0.006% of 340,000 active; further: potency means the concentration at half of the fitted maximal effect
Target sequence (P17405 47-631 limits assumed): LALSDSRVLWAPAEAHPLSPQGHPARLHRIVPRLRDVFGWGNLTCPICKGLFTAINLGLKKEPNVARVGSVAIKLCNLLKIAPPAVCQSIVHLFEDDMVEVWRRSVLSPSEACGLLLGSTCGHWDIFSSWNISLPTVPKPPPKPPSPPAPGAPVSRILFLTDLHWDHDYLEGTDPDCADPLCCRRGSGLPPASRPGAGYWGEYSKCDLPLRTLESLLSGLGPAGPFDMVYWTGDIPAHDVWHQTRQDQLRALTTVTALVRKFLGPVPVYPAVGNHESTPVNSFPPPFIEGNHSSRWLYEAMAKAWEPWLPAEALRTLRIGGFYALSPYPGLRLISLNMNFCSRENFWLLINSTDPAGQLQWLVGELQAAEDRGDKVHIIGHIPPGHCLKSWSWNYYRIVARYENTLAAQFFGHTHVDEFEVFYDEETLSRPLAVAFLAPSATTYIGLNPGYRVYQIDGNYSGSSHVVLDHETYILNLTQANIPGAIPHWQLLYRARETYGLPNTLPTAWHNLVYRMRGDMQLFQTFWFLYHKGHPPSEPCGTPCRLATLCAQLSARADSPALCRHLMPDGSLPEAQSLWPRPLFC
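Fluorescence read-out (Ex 386 nm, Em 447 nm) after stopping the reaction at pH 10. Enzyme: ASM from human placenta; substrate HMU-PC0, 9 uM final; 60 min, 37 °C. Compound preincubation 10 min, ambient temperature.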
DT40 TDP1 no CPT = qHTS for Inhibitors of human tyrosyl-DNA phosphodiesterase 1 (TDP1): qHTS in cells in absence of CPT; DT40 Tdp1-/- hTDP1 cells, no CPT, ATP luminescence, 48 h; Potency, µM (top dose mostly 46.2 µM), for the others: at the highest dose activity change, negative = growth inhibition, actives largely listed as inhibitors; 15% of 420,000 active; further: potency means the concentration at half of the fitted maximal effect; on the % scale 0 is the no-effect control and ±100 the full control effect; nearly all actives have a fitted effect of over 55% in size
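Stably hTDP1-transfected Tdp1-null chicken DT40 cells were treated with library compounds minus camptothecin and grown for at least 48 hr at 37 °C, after which cellular ATP was quantified by luminescence.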
HepG2 viability = kills HepG2 cells in TGF-b inhibitor counter-screen; HepG2 CAGA-GFP viability, ATP luminescence, 18 h; Potency, µM (highest dose often 46.1 µM), for the others: top-dose activity change, negative = cytotoxicity, most hits filed as cytotoxic; 0.76% of 410,000 active; further: potency means the concentration at half of the fitted maximal effect
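CellTiter-Glo luminescence gave cytotoxicity after 18 hours at 37 degrees C. The cells were HepG2 CAGA-GFP in 1% FBS DMEM, stimulated with 500 pg/mL TGF-beta after compound addition. %Activity was normalised to no-cell wells (complete cell-killing) and DMSO (no toxicity), and curves were fitted and classified.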
IL-1B inflam inh = inhibitors of inflammasome signaling (IL-1 beta secretion); THP-1 LPS/ATP IL-1B secretion, AlphaLISA, 16 h; stronger effect = lower value; activity change, % at 57.5 µM; 4.7% of 360,000 active; in the data active means activity change below about -50%; inconclusive means mostly about -30% to -49%; further: on the % scale 0 is the no-effect control and ±100 the full control effect
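THP-1 cells pretreated 1 hr with compounds (up to 57.5 uM final), then stimulated with LPS (250 ng/mL final) plus ATP (1.25 mM final); secreted IL-1B measured by AlphaLISA after 16 hr, decreased signal indicating inhibition.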
TGFb SMAD3 inh = inhibitors of TGF-b signaling; 1.2% of 410,000 active; Potency, µM (top dose mostly 46.1 µM), for the others: at the top dose activity, negative = inhibition, most hits filed as inhibitors; HepG2 CAGA-GFP TGF-b/SMAD3 reporter, GFP fluorescence, 18 h; TGF-beta stimulated, 500 pg/mL final; AID 588855; further: potency means the concentration at half of the fitted maximal effect; on the % scale 0 is the no-effect control and ±100 the full control effect; nearly all actives have a fitted effect of over 65% in size
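GFP signal (ex488/em500-530) from TGF-beta-stimulated HEPG2 CAGA-GFP cells, 500 pg/mL final, 18 h at 37 degrees C in DMEM plus 1% FBS, normalized to unstimulated and DMSO-stimulated controls.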
Active calls of the source: *; ? = inconclusive; / = not tested or not shown. Unless noted, the call rests on the fitted dose curve; in most records, active means well fitted curve in the direction sought with a large enough effect; inconclusive means small, poorly fitted or top-dose-only effect, or another doubt; inactive means no such curve, though single readings can be large; an effect the other way counts as inactive or inconclusive.

SMILES	TDP1 cell CPT	ASM inhibitor	DT40 TDP1 no CPT	HepG2 viability	IL-1B inflam inh	TGFb SMAD3 inh
Nc1ccc(CC(N)c2csc(Nc3nncc4ccccc34)n2)cc1 (stereo not drawn)	?	/	?	-30%	?	?
COc1ccc(OCc2cc(C(=O)N3CCCC(O)C3)no2)c2ccccc12 (stereo not drawn)	-10%	-1%	-18%	-30%	-1	0%
CCN(C(=O)CCn1cnc2onc(-c3ccc(F)cc3)c2c1=O)c1ccc(OC)cc1	16µM*	/	18µM*	-38%	/	?
Cc1nnsc1C(=O)NC1CCCc2c1cnn2-c1cc(F)cc(F)c1 (stereo not drawn)	-2%	3%	-15%	-14%	15	-32%
CCOC(=O)C1CCN(C(=O)CN2c3ccc(C(C)C)cc3-c3ccccc3S2(=O)=O)CC1	21µM*	/	?	0%	/	-12%
C[C@@H](C1[C@@H](O)CC2C3C=CC4C[C@@H](O)CC[C@]4(C)[C@H]3CC[C@@]21C)[C@@H]1CCCCN1 (stereo partly drawn)	1.6µM*	/	1.2µM*	/	/	/
Cc1ccc2nc(-c3ccncc3)c(Nc3ccc(C(C)C)cc3)n2c1	6.5µM*	/	7.3µM*	-24%	/	1%
Cc1ccc(NC(=O)CCn2c(=O)c3cccn3c3ccccc32)c(C)c1	?	4%	21µM*	3%	0	-1%
Cc1cccc(CN2CCC(C(=O)Nc3cccc(-c4cscn4)c3)CC2)n1	?	0%	23µM*	-25%	-6	?
CCCCNc1nc(Oc2ccc(=O)n(C)n2)nc(N2CCOCC2)n1	-13%	/	-22%	-8%	/	19%
CCOC(=O)C(NC(=O)C1C(C)N1S(=O)(=O)c1ccc(C)cc1)C(=O)OCC (stereo not drawn)	1%	0%	12%	-3%	3	0%
N#C/C(=C\C1CC=CCC1)c1nc2ccccc2[nH]1 (stereo not drawn)	-13%	0%	?	-25%	-52*	6%
CCc1ccc(S(=O)(=O)c2cn(C)c3cc(N4CCCCC4C)c(F)cc3c2=O)cc1 (stereo not drawn)	?	/	15µM*	-5%	/	15%
Fc1ccccc1Nc1nc(-c2ccncc2)nc2ccccc12	3%	-1%	?	-2%	-7	5%
Cc1ccc2nc(NC(=O)C3CC(=O)N(Cc4ccco4)C3)sc2c1 (stereo not drawn)	-2%	-4%	-15%	1%	-25	-4%
C[C@H](CO)N1C[C@H](C)[C@@H](CN(C)C(=O)Nc2ccc(C(F)(F)F)cc2)Oc2c(NC(=O)Nc3ccc(C(F)(F)F)cc3)cccc2C1=O	9.2µM*	?	7.3µM*	-114%	-7	14µM*
COC(=O)c1ccc(CSc2nnc3c(n2)[nH]c2ccccc23)cc1	-10%	3%	-13%	35%	2	11%
CS(=O)(=O)c1ccc(Nc2nc(C(N)Cc3ccc(C(F)(F)F)cc3)cs2)cc1 (stereo not drawn)	21µM*	/	-84%	-55%	-21	?
CN(C(=O)c1ccc(NC(=O)Cc2ccc(NC(=O)C3CCN(C(=O)c4ccccc4)CC3)cc2)cc1)C1CCCC1	?	-3%	?	-6%	4	15%
COc1ccc(CCNC(=O)c2ccc(C)s2)cc1OC	7%	-1%	-21%	5%	3	17%
COC(=O)c1ccc(CSc2ccc3nnc(-c4ccc(F)cc4)n3n2)o1	?	-3%	21µM*	-2%	-4	10%
COc1cc(/C=C2/CCCC(C(=O)C(F)(F)F)=C2O)ccc1O	11%	-2%	-18%	-11%	-24	9%
COc1ccc(-c2ccc3c(c2)S(=O)(=O)c2cccc(C(=O)NC4CCCC4)c2C3=O)cc1OC	-30%	0%	-22%	3%	7	?
CC(=O)Nc1ccc(NC(=O)c2cc(C3CC3)nc3c2cnn3C(C)C)cc1	29µM*	-3%	?	-12%	-9	-26%
Cc1cccc(C(=O)NCCN2CCCC2)c1	-5%	-1%	-21%	1%	-7	0%
SMILES	TDP1 cell CPT	ASM inhibitor	DT40 TDP1 no CPT	HepG2 viability	IL-1B inflam inh	TGFb SMAD3 inh
CCc1ccc(NCc2cc3cc4c(cc3n(CC(=O)Nc3ccccc3C)c2=O)OCCO4)cc1	/	/	/	-16%	/	-7%
CC(C(=O)N1CCN(c2ccc([N+](=O)[O-])cc2)CC1)N1C(=O)C2CC=CCC2C1=O (stereo not drawn)	?	-7%	?	-27%	0	-24%
CC(c1ccccc1)N1C(=O)/C(=C/c2ccncc2)SC1=S (stereo not drawn)	?	-14%	23µM*	-110%	-50*	?
CCC(=O)N(Cc1ccco1)Cc1cc2cccc(C)c2n2nnnc12	6%	-12%	20%	-37%	-12	-20%
CCc1sc(C(=O)NNC(=O)c2cncc(Br)c2)cc1C	-9%	-2%	-5%	-12%	12	-17%
CCOC(=O)c1nn(-c2ccc3c(c2)OCCO3)cc1O	-1%	1%	-14%	-12%	3	11%
CCc1ccc2c(c1)-c1ccccc1S(=O)(=O)N2CC(=O)N1CCC(C)CC1	16µM*	/	18µM*	-28%	/	-24%
O=C(CSc1nnnn1C1CCCCC1)Nc1ccccc1F	3%	-4%	-41%	18%	0	8%
Cc1ccc(OCC(=O)N(c2ccc(C)cc2)S(=O)(=O)c2ccc(Cl)cc2)cc1	?	/	?	8%	/	-8%
Cc1ccc2oc(C(=O)N(C)Cc3ccc(C)o3)c(C)c2c1	8.2µM*	-3%	16µM*	-17%	0	7%
CCOC(=O)c1c2ccccc2[n+]([O-])n1[C@@H](C)C(N)=O	21µM*	-6%	-7%	0%	27	-26%
CC(=O)C(Sc1nc(-c2ccccc2Cl)nc2c1c(=O)n(C)c(=O)n2C)C(=O)N(C)C (stereo not drawn)	?	/	?	-1%	/	?
Cc1ccc(-n2c(C)nc3c(cnn3-c3ccccc3C)c2=O)cc1F	?	/	?	-7%	/	-4%
CC1CC1C(=O)Nc1ccc(S(=O)(=O)N2CCCCC2)cc1 (stereo not drawn)	23µM*	3%	21µM*	-2%	14	-13%
COc1ccc2oc(=O)c(C(=O)NCCc3c(C)[nH]c4c(C)cccc34)cc2c1	/	/	/	-5%	/	2%
CCc1ccccc1NC(=O)CCN1C(=O)C2C3CCC(C3)C2C1=O (stereo not drawn)	1%	5%	1%	3%	-3	1%
